# The supplement of paper PMC10849652
# About 7,900 targets were measured; listed, in parts, are those with a hit and a random draw of the rest. About 0.6% of all pairs of compound and target were hits. Values without a mark were called inactive.
# How the values were obtained:
# Assay in all cases: log2 fold change, soluble protein after heating vs DMSO (PISA); higher = thermal stabilisation; K562 cells, 10 uM, 30 min; active = over 0.2 and 3.5 SD of the protein, either way, in both replicates (recomputed)
# [1] = compound: CC[C@@H]1C(=O)N(C)c2cnc(Nc3ccc(C(=O)NC4CCN(C)CC4)cc3OC)nc2N1C1CCCC1
# Summary of the method: (§1)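 K562 cells (2×10^6 cells/mL) were treated with 10 μM compound for 30 min, and aliquots were heated for 3 min over 48°C-58°C. Pooled aliquots were extracted in PBS with 0.5% NP-40 at 4°C, and the supernatant after 21,000xg for 90 min was measured by TMTpro 16plex LC-MS/MS with channel sums equalised. Reported thermal stability, relative to control samples and from duplicates, is a log2 fold change.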
# [2] = compound: CC[C@@H]1C(=O)N(C)c2cnc(Nc3ccc(C(=O)N[C@H]4CC[C@H](N5CCN(CC6CC6)CC5)CC4)cc3OC)nc2N1C(C)C [volasertib]
# Summary of the method: as §1
# [3] = compound: CC[C@H](C)N1C=C(C2=C(C=C(C=C21)C3=CN=C(C=C3)N4CCNCC4)C(=O)NCC5=C(C=C(NC5=O)C)C)C
# Summary of the method: as §1
# [4] = compound: CC[C@H](C)[C@@H](C(=O)N[C@@H]([C@@H](C)O)C(=O)N[C@@H](CC(C)C)C(=O)[C@]1(CO1)C)NC(=O)[C@H]([C@@H](C)CC)N(C)C(=O)C [epoxomicin]
# Summary of the method: as §1
# [5] = compound: CCn1c(C(=O)N(C2CC2)C2CC2)cc2c3c(ncn3C)c(Nc3cc(C)n(C)n3)nc21
# Summary of the method: as §1
# [6] = compound: CCn1cc(-c2ccnc3[nH]c(-c4cccc(CN(C)C)c4)cc23)c(-c2ccc(NC(=O)N(C)C)cc2)n1
# Summary of the method: as §1
# [7] = compound: CN(C)CC(=O)Nc1ccc2[nH]c(=O)c3ccccc3c2c1
# Summary of the method: as §1
# [8] = compound: CN(CCOC1=CC=C(C=C1)C[C@H]2C(=O)NC(=O)S2)C3=CC=CC=N3 (racemic) [rosiglitazone]
# Summary of the method: as §1
# [9] = compound: CN1C2=C(C3=C1C(=O)N(N=C3)CC4=CC(=CC=C4)N)SC(=C2)S(=O)C
# Summary of the method: as §1
# [10] = compound: CN1CCC(CNc2ccc3ncc(-c4cccc(OC(F)(F)F)c4)n3n2)CC1
# Summary of the method: as §1
# [11] = compound: CN1CCN(CCOc2cc(OC3CCOCC3)c3c(Nc4c(Cl)ccc5c4OCO5)ncnc3c2)CC1 [saracatinib]
# Summary of the method: as §1
# [12] = compound: CN1CC[C@H](c2c(O)cc(O)c3c(=O)cc(-c4ccccc4Cl)oc23)[C@H](O)C1 [alvocidib]
# Summary of the method: as §1
# [13] = compound: CN1CCc2c(c3ccccc3n2Cc2ccc(C(=O)NO)cc2)C1 [Tubastatin A]
# Summary of the method: as §1
# [14] = compound: CNC(=O)C1=CC=CC=C1NC2=NC(=NC=C2Cl)NC3=C(C=C(C=C3)N4CCOCC4)OC
# Summary of the method: as §1
# [15] = compound: CNC(=O)c1ccc(Nc2ncc(C(F)(F)F)c(NCc3nccnc3N(C)S(C)(=O)=O)n2)cc1 [defactinib]
# Summary of the method: as §1
# [16] = compound: CNCc1ccc(-c2[nH]c3cc(F)cc4c3c2CCNC4=O)cc1 [rucaparib]
# Summary of the method: as §1
# [17] = compound: CNc1nc(-c2ccc3c(N)n[nH]c3c2)cc(N2C[C@@H](C(=O)NC3CCCCC3)CC[C@H]2C)n1
# Summary of the method: as §1
# [18] = compound: COC(=O)N[C@@H](C)CNc1nccc(-c2cn(C(C)C)nc2-c2cc(Cl)cc(NS(C)(=O)=O)c2F)n1 [encorafenib]
# Summary of the method: as §1
# [19] = compound: COC(=O)[C@H](CCSC)NC(=O)C1=C(C=C(C=C1)NC[C@H](CS)N)C2=CC=CC=C2
# Summary of the method: as §1
# [20] = compound: CN1CCN(c2nc(C3=C(c4c[nH]c5ccccc45)C(=O)NC3=O)c3ccccc3n2)CC1 [sotrastaurin]
# Summary of the method: as §1
# Chain of UniProt P42025 (P42025 whole entry, looked up): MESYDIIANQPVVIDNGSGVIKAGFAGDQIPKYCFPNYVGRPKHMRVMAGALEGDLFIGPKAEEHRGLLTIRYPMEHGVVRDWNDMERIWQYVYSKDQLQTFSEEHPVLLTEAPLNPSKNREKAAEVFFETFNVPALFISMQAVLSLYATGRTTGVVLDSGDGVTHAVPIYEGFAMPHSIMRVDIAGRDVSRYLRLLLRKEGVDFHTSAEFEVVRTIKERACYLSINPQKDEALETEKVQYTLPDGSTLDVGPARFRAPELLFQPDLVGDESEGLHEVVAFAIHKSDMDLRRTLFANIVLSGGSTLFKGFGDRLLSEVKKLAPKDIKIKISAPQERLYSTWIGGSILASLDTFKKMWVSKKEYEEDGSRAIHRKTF
# Chain of UniProt Q9NWX5 (Q9NWX5 whole entry, looked up): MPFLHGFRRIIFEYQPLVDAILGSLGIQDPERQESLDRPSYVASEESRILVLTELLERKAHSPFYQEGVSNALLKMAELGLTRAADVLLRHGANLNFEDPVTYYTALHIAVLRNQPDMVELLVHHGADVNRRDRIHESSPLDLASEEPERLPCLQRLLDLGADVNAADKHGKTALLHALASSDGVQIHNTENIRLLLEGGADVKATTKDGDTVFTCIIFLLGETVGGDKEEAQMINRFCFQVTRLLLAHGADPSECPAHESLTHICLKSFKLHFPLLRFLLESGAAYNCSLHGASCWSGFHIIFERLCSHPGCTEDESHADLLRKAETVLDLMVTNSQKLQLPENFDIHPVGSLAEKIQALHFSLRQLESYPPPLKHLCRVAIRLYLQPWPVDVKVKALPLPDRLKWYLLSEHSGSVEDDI
# Chain of UniProt P05091 (P05091 whole entry, looked up): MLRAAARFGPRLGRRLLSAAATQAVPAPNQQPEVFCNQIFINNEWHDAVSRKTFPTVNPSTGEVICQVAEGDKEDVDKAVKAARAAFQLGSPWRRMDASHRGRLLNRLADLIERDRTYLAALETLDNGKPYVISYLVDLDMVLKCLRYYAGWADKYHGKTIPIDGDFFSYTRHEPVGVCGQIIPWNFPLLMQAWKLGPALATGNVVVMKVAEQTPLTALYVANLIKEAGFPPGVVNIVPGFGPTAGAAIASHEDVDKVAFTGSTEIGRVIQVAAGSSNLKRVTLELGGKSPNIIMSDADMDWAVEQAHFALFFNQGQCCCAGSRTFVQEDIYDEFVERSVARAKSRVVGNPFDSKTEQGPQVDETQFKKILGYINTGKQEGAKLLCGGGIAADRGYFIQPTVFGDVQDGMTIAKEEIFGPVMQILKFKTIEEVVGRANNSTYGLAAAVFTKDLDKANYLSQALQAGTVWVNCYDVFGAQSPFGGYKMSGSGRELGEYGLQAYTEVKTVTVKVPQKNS
# Chain of UniProt P08758 (P08758 whole entry, looked up): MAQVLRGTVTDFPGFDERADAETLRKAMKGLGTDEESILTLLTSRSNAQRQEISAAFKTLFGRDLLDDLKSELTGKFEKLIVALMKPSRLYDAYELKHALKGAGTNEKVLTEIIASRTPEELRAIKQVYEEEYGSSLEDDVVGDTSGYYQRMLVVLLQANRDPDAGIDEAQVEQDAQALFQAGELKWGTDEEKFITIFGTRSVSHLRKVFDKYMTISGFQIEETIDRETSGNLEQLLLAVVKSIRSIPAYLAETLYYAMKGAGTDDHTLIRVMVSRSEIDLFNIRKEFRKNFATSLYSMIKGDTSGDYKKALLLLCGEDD
# Chain of UniProt Q96F25 (Q96F25 whole entry, looked up): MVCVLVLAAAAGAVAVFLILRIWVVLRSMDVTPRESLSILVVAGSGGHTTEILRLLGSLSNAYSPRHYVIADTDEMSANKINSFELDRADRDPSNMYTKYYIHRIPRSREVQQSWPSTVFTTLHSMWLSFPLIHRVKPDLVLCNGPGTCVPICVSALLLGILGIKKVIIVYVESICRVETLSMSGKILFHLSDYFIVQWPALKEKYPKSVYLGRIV
# Chain of UniProt Q9NX46 (Q9NX46 whole entry, looked up): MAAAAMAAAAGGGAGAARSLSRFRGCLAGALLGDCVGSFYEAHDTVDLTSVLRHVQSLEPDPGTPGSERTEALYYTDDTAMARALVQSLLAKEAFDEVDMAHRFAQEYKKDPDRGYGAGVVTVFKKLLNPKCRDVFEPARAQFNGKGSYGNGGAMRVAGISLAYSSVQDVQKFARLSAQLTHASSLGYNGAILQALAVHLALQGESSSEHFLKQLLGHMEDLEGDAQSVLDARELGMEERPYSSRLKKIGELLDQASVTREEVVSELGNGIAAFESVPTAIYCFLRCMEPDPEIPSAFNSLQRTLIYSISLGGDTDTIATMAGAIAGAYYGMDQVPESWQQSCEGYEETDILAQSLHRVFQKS
# Chain of UniProt Q99943 (Q99943 whole entry, looked up): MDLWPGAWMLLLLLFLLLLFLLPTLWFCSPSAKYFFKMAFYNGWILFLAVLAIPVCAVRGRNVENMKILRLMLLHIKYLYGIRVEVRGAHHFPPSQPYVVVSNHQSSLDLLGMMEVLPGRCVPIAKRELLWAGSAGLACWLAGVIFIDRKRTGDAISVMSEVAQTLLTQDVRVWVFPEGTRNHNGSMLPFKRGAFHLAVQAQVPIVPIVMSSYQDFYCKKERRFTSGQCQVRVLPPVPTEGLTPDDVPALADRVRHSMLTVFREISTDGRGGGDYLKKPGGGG
# Chain of UniProt Q8NFV4 (Q8NFV4 whole entry, looked up): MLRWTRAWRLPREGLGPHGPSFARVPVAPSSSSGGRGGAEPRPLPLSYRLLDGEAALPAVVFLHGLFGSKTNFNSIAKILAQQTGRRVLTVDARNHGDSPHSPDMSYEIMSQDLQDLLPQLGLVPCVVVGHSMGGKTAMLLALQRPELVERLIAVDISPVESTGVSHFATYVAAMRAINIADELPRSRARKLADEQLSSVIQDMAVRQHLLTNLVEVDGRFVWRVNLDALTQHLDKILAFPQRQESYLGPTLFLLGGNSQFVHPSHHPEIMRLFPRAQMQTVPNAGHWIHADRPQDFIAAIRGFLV
Target,log2 fold change [1],log2 fold change [2],log2 fold change [3],log2 fold change [4],log2 fold change [5],log2 fold change [6],log2 fold change [7],log2 fold change [8],log2 fold change [9],log2 fold change [10],log2 fold change [11],log2 fold change [12],log2 fold change [13],log2 fold change [14],log2 fold change [15],log2 fold change [16],log2 fold change [17],log2 fold change [18],log2 fold change [19],log2 fold change [20]
ALG14 (UniProt Q96F25),0.2,0.11,-0.077,0.382,-0.014,-0.215,0.062,0.016,-0.124,0.443,0.049,-0.14,-0.027,-0.001,0.091,-0.173,-0.022,0.028,-0.002,
ANXA5 (UniProt P08758),-0.084,-0.214 (active),0.04,0.068,0.002,-0.041,0.012,0.007,-0.04,-0.042,-0.023,-0.083,-0.006,0.039,-0.082,-0.001,0.012,0.083,-0.062,-0.038
ACTR1B (UniProt P42025),0.081,0.048,0.01,-0.008,-0.014,-0.581 (active),0.021,-0.033,-0.089,0.306,0.012,-0.058,-0.004,0,-0.005,-0.037,-0.012,-0.048,-0.075,-0.025
ASB6 (UniProt Q9NWX5),0.047,-0.321,0.028,-0.094,-0.016,-0.076,0.041,0.067,,-0.083,,,,-0.078,-0.033,0.124,,-0.094,0.031,-0.029
ALDH2 (UniProt P05091),-0.025,0.06,-0.009,-0.038,-0.017,-0.042,0.029,0.058,-0.048,-0.006,0.007,-0.04,-0.032,0.078,-0.055,-0.099,0.026,0.013,-0.03,-0.099
ADPRHL2 (UniProt Q9NX46),-0.027,0.071,-0.028,0.145,-0.05,-0.093,0.116,0.002,-0.042,0.133,0.039,-0.003,0.031,0.049,0.015,-0.085,-0.026,-0.009,-0.116,-0.001
AGPAT1 (UniProt Q99943),-0.032,-0.243 (active),0.015,-0.056,-0.007,-0.006,0.032,-0.011,-0.102,0.315 (active),-0.009,0.002,-0.004,0.074,-0.079,-0.109,-0.011,0.039,0.003,0.045
ABHD11 (UniProt Q8NFV4),-0.077,-0.127,-0.003,0.272,0.045,0.086,0.007,-0.016,-0.033,-0.126,-0.022,-0.066,0.096,0.05,-0.114,0.02,-0.102,0.004,-0.095,
